# High-throughput results: PubChem, National Center for Advancing Translational Sciences (NCATS)
# KB-3-1 cytotox: KB-3-1 parental cell cytotoxicity; KB-3-1 viability, CellTiter-Glo ATP luminescence, 72 h; Potency, µM (top dose mostly 46.1 µM), actives largely listed as cytotoxic; actives 1.4% (n = 400,000); AID 1347075; further: nearly all actives have a fitted effect of over 60% in size
#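 Using CellTiter-Glo luminescence, growth of non-resistant KB-3-1 adenocarcinoma cells is assessed 72 h after pin-tool compound addition at 37 °C. Normalized responses across the concentration series yield fitted curves.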
# HT1080 IDH1KD tx: HT-1080 IDH1 knockdown cell toxicity (counter line) | HT-1080 IDH1 knockdown viability, ATP luminescence, 48 h | Potency, µM (highest dose often 46.1 µM), hits mostly cytotoxic | actives 2% (n = 360,000) | AID 686971
#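 In this qHTS, HT-1080 cells depleted of IDH1 are exposed for 48 h at 37 °C to compound titrations. Toxicity is scored from CellTiter-Glo luminescence, with DMSO as full viability and medium alone as none.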
# KB-V1 MDR tox: kills drug-selected multidrug resistant KB-V1 cells; actives 3.4% (n = 400,000); KB-V1 MDR cells viability, CellTiter-Glo, 72 h; Potency, µM (titrated, usually from 46.1 µM), most hits filed as cytotoxic; further: nearly all actives have a fitted effect of over 60% in size
#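 Cytotoxicity toward P-gp-expressing KB-V1 cells was determined as loss of CellTiter-Glo luminescence after 72 h at 37 degrees C. Compounds were tested in quantitative HTS format across a concentration range, with curves fitted to normalized data.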
# ATXN2 expr inh: inhibitors of ATXN2 expression | AID 1745845 | actives 0.72% (n = 360,000) | Potency, µM (top dose mostly 57 µM), usual class: inhibitors | HEK-293 ATXN2-luciferase reporter, luminescence, 24 h; further: nearly all actives have a fitted effect of over 55% in size
#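 ATXN2-luciferase reporter cells (luciferase flanked by upstream and downstream ATXN2 gene portions) were treated 24 h at 37 °C with compounds at up to 57 uM. SteadyGlo luminescence gave expression; GF-AFC fluorescence gave viability.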
# HT1080NT lethal: kills 2HG-producing HT-1080-NT fibrosarcoma cells; Potency, µM (series often up to 46.1 µM), usual class: cytotoxic; HT-1080-NT fibrosarcoma viability, CellTiter-Glo ATP luminescence, 48 h; actives 1.6% (n = 360,000);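 further: NT is the 2HG producing partner of a matched IDH1 knockdown line; nearly all actives have a fitted effect of over 55% in size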
#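 Read-out is CellTiter-Glo luminescence after 10 minutes at room temperature, following 48 hours' compound treatment of HT-1080-NT cells (750 cells/well, RPMI, 5% FBS, 37 degrees C).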
# ATXN viability: reduces viability in counter-screen for ATXN expression inhibitors. actives 0.49% (n = 400,000). Potency, µM (titrated, usually from 56.7 µM), most hits filed as cytotoxic. AID 651635. S2 cells (HEK-293 line with an ATXN2-luciferase reporter) viability, CellTiter-Fluor protease fluorescence, 24 h; further: nearly all actives have a fitted effect of over 40% in size
# Numbers stand for hits; – = inactive; ? = inconclusive; · = not tested or not shown. Only some compounds are listed: those with a hit (about 6.2% of all), similar ones and a draw of the others. The call rests on the fitted dose curve; in most records, active means well fitted curve in the direction sought with a large enough effect; inconclusive means small, poorly fitted or top-dose-only effect, or another doubt; inactive means no such curve, though single readings can be large; an effect the other way counts as inactive or inconclusive.
SMILES,KB-3-1 cytotox,HT1080 IDH1KD tx,KB-V1 MDR tox,ATXN2 expr inh,HT1080NT lethal,ATXN viability
Cc1ccc2nc(C(F)(F)F)c(C#N)c(N)c2c1,?,10µM,?,–,?,–
COc1ccc(C(=O)Nc2cccc3c2CCCC3)cc1,23.1µM,?,–,–,?,?
CCCCc1c(-c2ccccc2OC)ncn1CCc1ccc(Cl)cc1,?,?,12µM,?,?,?
Cc1ccc(C)c(Cn2nnc3c(=O)[nH]c(C(=O)NCc4ccco4)nc32)c1,–,–,?,–,–,–
COc1ccc(Nc2nc(NCc3ccco3)nc(N)c2[N+](=O)[O-])cc1,–,–,–,–,–,–
Cc1ccc2onc(CC(=O)N3CCN(c4cccc(Cl)c4)CC3)c2c1,–,·,–,–,·,–
O=C(c1ccc(N2CCCC2)c([N+](=O)[O-])c1)N1CCc2ccccc2C1,?,–,2.6µM,–,–,?
O=C(c1ccc2c(=O)n(C3CCCC3)c(=S)[nH]c2c1)N1CCCCCC1,?,–,7.3µM,–,–,–
COC(=O)c1cc(=O)n(Cc2ccco2)c(=Nc2ccc(F)c(Cl)c2)s1,18µM,?,?,28µM,?,·
O=C(O)c1ccc(Cn2cc(C(F)(F)F)ccc2=O)cc1,–,–,–,·,–,–
COc1cc(/C=C2\COC/C(=C\c3cc(OC)c(OC)c(OC)c3)C2=O)cc(OC)c1OC,?,0.52µM,?,3.2µM,?,?
Cc1ccc(C(C)C)c(OCCCN(C)Cc2ccccc2)c1,–,?,12µM,–,–,–
O=C(NCCn1cc(SCc2cccc(F)c2)c2ccccc21)c1cccc(C(F)(F)F)c1,–,·,20.6µM,–,·,?
O=C(NCc1ccccc1Cl)c1ccc2c(O)c(S(=O)(=O)c3ccccc3)c(=O)[nH]c2c1,–,·,–,–,·,–
COC(=O)c1[nH]c2c(c1C)C(=O)CC(c1cccs1)C2 (centres undefined),?,1µM,2.1µM,–,1µM,–
Cc1cccc(NS(=O)(=O)c2ccc(-c3cnc(C4CC4)o3)cc2)c1C,0.184µM,?,?,·,?,?
CCCN1CNc2c(c(=O)[nH]c(=S)n2CCc2ccccc2C)C1,·,–,·,·,–,·
COc1cc(-c2noc(-c3ccc(NCc4cccnc4)c([N+](=O)[O-])c3)n2)cc(OC)c1OC,–,·,25.9µM,–,·,–
CN(Cc1ccccc1)C(=S)Nc1ccc(OC(F)F)cc1,–,–,15µM,–,–,–
C#CCN(C[C@@H]1[C@@H](OC(=O)NCc2ccccc2F)[C@@H](OC(=O)NCc2ccccc2F)Cn2c(=O)ccc(=O)n21)S(=O)(=O)c1ccc(C)cc1,14.6µM,6.51µM,–,3.98µM,6.51µM,3.98µM
Cc1ccc2c(c1)c1c(c(=O)n(-c3ccccc3)c(=O)n1Cc1ccccc1C)n2C,–,·,–,–,·,–
Oc1c(Cl)cc(CN2CCOCC2)c2cccnc12,?,5.8µM,–,·,7.3µM,?
CS(=O)(=O)N1CCN(c2nc(-c3cccs3)nc3ccccc23)CC1,·,–,·,·,–,·
O=C(NCc1nnc2n1CCN(Cc1cc3c(cc1Cl)OCO3)CC2)c1cccc(F)c1,·,·,·,·,·,–
Cc1ccc(C(=O)Nc2ccccc2C(=O)NCc2cccnc2)cc1,–,–,–,–,–,–
N#CC1=C(N)C(C#N)(C#N)[C@H](c2ccoc2)[C@H]2CN(Cc3ccccc3)CC=C12,5.2µM,2.6µM,?,–,?,?
Cc1ccc(C(C)C)c(OCC(O)CN(C)Cc2ccccc2)c1 (centres undefined),–,?,–,–,?,?
COc1ccc(CNC(=O)c2cc(-c3ccncc3)nc3c(C)cc(C)cc23)cc1OC,–,–,23µM,–,–,?
